Experimental findings from PubChem BioAssay AID504400 (The Scripps Research Institute Molecular Screening Center, 2011) are described below.

A number with no mark means an inactive call. The rule behind the calls is not given here.

The subject of the experiment is Phorbol Ester. The experiment in a line: CYP450 and receptor off-target profile – biochemical, Ricerca HitProfilingScreen, selectivity assay for S1P4 agonist project, late-stage follow-up (AID 504400). The settings on record: Ricerca radioligand binding/enzyme panel plus CYP450, at 10 µM, stronger effect = higher value.

Usually inhibition stands for the drop in the measured response relative to a control, in per cent. `Clc1ccc(OCCOc2ccc(Br)nc2Br)c(Cl)c1`: the inhibition was 4%.
